# In PubChem BioAssay (NCI):
# The panel holds about 79,000 compounds, 15% with a hit somewhere; the sample as a whole holds those more often. Values without a mark were called inactive. Activity calls are given as the source filed them. No stated cut-off is given here; in the data, active means growth inhibition above about 70%; inactive means the rest.
# Experiments:
# [1] = NCI Yeast Anticancer Drug Screen. Data for the rad50 strain (AID 155);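 further: 0% = growth of vehicle-only cultures of the same strain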; settings: S. cerevisiae rad50 strain growth inhibition, active compounds read high
# Procedure, shortened: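 Compounds were tested on a yeast strain with an engineered DNA damage repair alteration; the reported value is growth inhibition normalised to vehicle treatment.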
# [2] = NCI Yeast Anticancer Drug Screen. Data for the mec2-1 strain (AID 157); settings: S. cerevisiae mec2-1 strain, active compounds read high
# Procedure, shortened: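 Test agents were screened against the mec2-1 yeast strain, with defined DNA repair or cell cycle alteration. Growth was scored as inhibition against vehicle-only controls.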
# [3] = NCI Yeast Anticancer Drug Screen. Data for the sgs1 mgt1 strain (AID 161);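 further: 0% = growth of cultures given vehicle only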; settings: S. cerevisiae sgs1 mgt1 strain, active compounds read high
# Procedure, shortened: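 Test agents were incubated with a DNA-repair-mutant yeast strain. Growth was then read and compared against vehicle-treated controls.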
# [4] = NCI Yeast Anticancer Drug Screen. Data for the cln2 rad14 strain (AID 165);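 further: 0% = growth equal to vehicle treated cultures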; settings: S. cerevisiae cln2 rad14 strain, active compounds read high
# Procedure, shortened: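 Growth of compound-exposed yeast (cln2 rad14 genotype) measured and expressed as inhibition relative to vehicle.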
# [5] = NCI Yeast Anticancer Drug Screen. Data for the bub3 strain (AID 167); settings: S. cerevisiae bub3 mutant strain, active compounds read high
# Procedure, shortened: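 Growth of a checkpoint-deficient yeast mutant is measured after compound exposure. Values represent inhibition relative to vehicle.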
# [6] = NCI Yeast Anticancer Drug Screen. Data for the mlh1 rad18 strain (AID 175); settings: S. cerevisiae mlh1 rad18 strain growth inhibition, active compounds read high
# Procedure, shortened: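 In this whole-cell yeast screen, a strain with altered DNA damage repair is challenged with compound, and its growth is measured against matched vehicle-treated controls.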
# [7] = at 5.0 µM (retest, dose inferred, filed as 0.5)
# [8] = at 50.0 µM (retest, dose inferred, filed as 5.0)
SMILES,"growth inhibition [1, 7] [%]","growth inhibition [1, 8]",growth inhibition ([1]; at 50.0 µM),"growth inhibition [2, 7] [%]","growth inhibition [2, 8]",growth inhibition ([2]; at 50.0 µM),"growth inhibition [3, 7]","growth inhibition [3, 8]",growth inhibition ([3]; at 50.0 µM),"growth inhibition [4, 7] [%]","growth inhibition [4, 8]",growth inhibition ([4]; at 50.0 µM),"growth inhibition [5, 7] [%]","growth inhibition [5, 8]",growth inhibition ([5]; at 50.0 µM),"growth inhibition [6, 7]","growth inhibition [6, 8]",growth inhibition ([6]; at 50.0 µM)
c1ccc(CC(Nc2cccnc2)c2ccccc2)cc1 (configuration not stated),6,56%,74.5% (active),-13,24%,22.6%,-2%,74% (active),74.1% (active),-1,28%,21.9%,24,40%,56.1%,1%,60%,75.3% (active)
CC(=O)Oc1c(O)c2ccccc2c2ccccc12,6,93% (active),99.5% (active),-5,97% (active),99.2% (active),2%,83% (active),99.3% (active),-11,95% (active),97.5% (active),5,96% (active),99.5% (active),-4%,92% (active),98.9% (active)
CC1=C/C(=C\C=C2/N(C)c3c(C)cccc3C2(C)C)C(=O)c2ncccc21,28,98% (active),94.2% (active),28,99% (active),29.7%,19%,98% (active),70.8% (active),9,98% (active),24.6%,49,98% (active),64.6%,45%,98% (active),63.2%
COC1=CC(=O)[C@H]2CC(C)=CC[C@]2(C)C1=O,-3,2%,9.35%,1,0%,6.55%,2%,0%,-4.75%,1,-2%,84% (active),-1,0%,3.35%,-1%,1%,15.1%
CCN(CC)COC(=S)S,8,99% (active),97.7% (active),-3,100% (active),83.1% (active),11%,99% (active),99% (active),5,97% (active),44%,-11,99% (active),97.3% (active),15%,99% (active),98.5% (active)
N=C1C(=O)c2ccccc2-c2ccccc21,-93,97% (active),96.3% (active),-25,99% (active),96.3% (active),-35%,98% (active),97.3% (active),-75,98% (active),91.3% (active),-20,97% (active),97% (active),-86%,97% (active),95.7% (active)
COc1ccc(OC(=O)c2ccccc2)c2c1C(=O)C=CC2=O,5,38%,92.7% (active),10,38%,84.2% (active),-38%,21%,90.2% (active),0,18%,51.5%,-1,24%,76.8% (active),9%,24%,67.8%
COc1ccc2c(c1)CCCN2CCCCCCCN1CCCCC1,13,49%,72.5% (active),16,34%,45.5%,26%,73% (active),77.1% (active),22,58%,90.2% (active),34,64%,83.5% (active),32%,73% (active),63.1%
O=S(=O)(Nc1ccccc1)c1ccccc1CC(O)(c1ccccc1)c1ccccc1,46,90% (active),90% (active),67,94% (active),93% (active),98% (active),94% (active),91.2% (active),59,89% (active),90.4% (active),40,90% (active),90.4% (active),90% (active),90% (active),89.2% (active)
